Laboratory results as given in PubChem BioAssay AID651956 (Broad Institute, 2012).
Potency and affinity values are given separately. Results filed as inconclusive are left out. Entries that show only a call come without a potency. The source made the active and inactive calls.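 Rule for the calls: active = in every test run, a fitted half-maximal concentration for signal decrease at or below twice the highest tested concentration; inconclusive = runs disagree, flat 30 to 70% decrease, or poor fit; inactive = the rest.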

Assay: activation of miR-122 Renilla sensor silencing – cell-based, Huh7 psiCHECK-miR122, Renilla luciferase, cherry-picked, dose response (AID 651956);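 note: Renilla luciferase from a miR-122 sensor reporter so lower signal means miR-122 activation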
Conditions: Huh7 psiCHECK-miR122 Renilla luciferase reporter, 48 h; series mostly up to 35 µM

Question: Which outcome does the source give for `CO[C@@H]1CN(C)C(=O)c2ccc(NC(=O)c3nc4ccccc4s3)cc2OC[C@H](C)N(Cc2cccnc2)C[C@H]1C` here?
Answer: inactive

Question: For `CCNC(=O)Nc1ccc2c(c1)C(=O)N(C)[C@H]1CC[C@H](CC(=O)Nc3cccc(F)c3)O[C@@H]1CO2`, which outcome is on record?
Answer: inactive

Question: Which outcome does the source give for `COc1ccccc1NC(=O)Nc1ccc2c(c1)C(=O)N(C)[C@H]1CC[C@H](CC(=O)Nc3ccc4c(c3)COC4)O[C@@H]1CO2` here?
Answer: inactive

Question: Which outcome does the source give for `C/C=C/c1ccc([C@@H]2[C@@H](CO)N[C@@H]2CN(CC)C(=O)CN2CCOCC2)cc1` here?
Answer: inactive

Question: Which outcome does the source give for `CCCNC(=O)C[C@H]1CC[C@H]2[C@H](COc3ccc(NC(=O)c4ccc(C(F)(F)F)cc4)cc3C(=O)N2C)O1` here?
Answer: inactive

Question: Which outcome does the source give for `C[C@H](NC(=O)C[C@@H]1CC[C@H]2[C@H](COc3ccc(NS(=O)(=O)c4ccc(Cl)cc4)cc3C(=O)N2C)O1)c1ccccc1` here?
Answer: inactive

Question: Which outcome does the source give for `COC(=O)C[C@H]1CC[C@@H]2[C@@H](COc3ccc(NC(=O)c4cnccn4)cc3C(=O)N2C)O1` here?
Answer: inactive

Question: For `CCC(=O)N(C)C[C@@H]1[C@@H](c2ccccc2)[C@H](CO)N1Cc1cccnc1`, which outcome is on record?
Answer: inactive

Question: For `C/C=C/c1ccc([C@@H]2[C@H](CO)N[C@H]2CN(CC(C)C)C(=O)c2ccccn2)cc1`, which outcome is on record?
Answer: inactive

Question: Which outcome does the source give for `C[C@@H]1CN([C@@H](C)CO)S(=O)(=O)c2ccc(C3=CCCCC3)cc2O[C@@H]1CN(C)C(=O)Nc1ccc2c(c1)OCO2` here?
Answer: inactive

Question: For `O=C(Oc1c(CN2CCOCC2)cc(Cl)c2cccnc12)c1ccc(F)cc1`, which outcome is on record?
Answer: inactive

Question: Which outcome does the source give for `CNC(=O)C[C@@H]1CC[C@H]2[C@@H](COc3ccc(NC(=O)c4ccc(C(F)(F)F)cc4)cc3C(=O)N2C)O1` here?
Answer: inactive
